Here are results for 24 molecules from PubChem BioAssay (NCI).

The panel holds about 83,000 compounds, 20% with a hit somewhere; the sample as a whole holds those more often.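 Single-dose data. Exposure time 48 hours. Values below 10 considered active.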 A number with no mark means an inactive call. Active and inactive are the calls of the source.

This assay concerns MDA-MB-468 breast. The assay is described as follows: NCI-60 one-dose screen, 48 h (100 = growth as untreated, 0 = no growth, -100 = all killed). The following applies: 10 µM unless noted.
In the case of `Brc1ccc(-c2nnc3c4[nH]ccc4ncn23)cc1`, the growth is 104%.
With `Cc1nc2c(nnn2-c2ccccc2)c2nc(-c3ccc(Cl)cc3)oc(=O)c12` the figure was 106%; with `Clc1ccc(N2N=C(c3cccc(Nc4ccncc4)c3)CC2c2ccc(Br)cc2)cc1` (centres undefined), -27.1% (active); with `O=C1Nc2ccc(Cl)cc2/C1=C/c1cccs1`, -4.25% (active).
Then `O=C(Nc1ccc(Br)cc1F)c1cc(Br)ccc1O`, with -13.6% (active); and `CCOC(=O)C1=C(C(=O)c2ccccc2)C(c2cccc([N+](=O)[O-])c2)C(C(=O)c2ccccc2)=C(C(=O)OCC)N1`, with 83.2%.
For `COc1ccc2[nH]cc(-c3nc(-c4cn(C)c5ccncc45)cs3)c2c1`, the growth was 102%.
With `O=C1c2ccccc2C(=O)c2c1oc1c2c(=O)[nH]c2ccccc21` the figure was -8.43% (active); with `COc1ccc(-c2cc(-c3ccc(Cl)cc3)c(C#N)c(=O)n2Cc2ccc(C(=O)O)cc2)cc1`, 73.7%.
Then `CN1CCN(CCCOc2cccc3nc(Nc4ccc(Cl)c(F)c4)ccc23)CC1`, with 33.2%; and `Cc1ccc(C(C(N)=O)C(C(N)=O)c2ccccc2)cc1` (centres undefined), with 105%; and `COc1c(Cl)cc(Cl)c2ccc(C=C3C(=O)NC(=S)NC3=O)nc12`, with 108%.
With `CS(=O)CC(=N\O)/C(CS(C)=O)=N\O` (centres undefined) the figure was 104%; with `N=c1c(S(=O)(=O)c2ccccc2)cc2c(=O)n3ccccc3nc2n1C1CCCC1`, 88.1%; with `O=C(Nc1ccc(F)cc1)ON=C1CCCCC1`, 105% [100 µM].
`COC[C@@H](C)n1c(C2CCOCC2)nc2c1C1C=C(OC)C(c3c(C)noc3C)=CC1N=C2` (some centres undefined): the growth is 32.4%.
With `O=C(CCCCCCSc1nc(-c2ccccc2)cc(-c2ccc(Cl)cc2)n1)NO` the figure was 4.78% (active); with `C#Cc1cccc(NC(=O)Nc2cccc(NC(=O)CCl)c2)c1`, -43.5% [8.25 µM] (active).
In the case of `COc1cc(C2=C(c3cn(C)c4ccccc34)COC2=O)cc(OC)c1OC`, the growth was 16%.
With `CC(=O)Nc1ccc(S(=O)(=O)Cl)cc1` the figure was 95%.
With `COc1cc(-c2nn(C(C)(C)C)cc2-c2ccnc(NCCCNS(=O)(=O)c3ccccc3)n2)ccc1Cl` the figure was 67.3%; with `C[C@]12CC[C@@H]3c4cc(OC(F)F)c(OS(N)(=O)=O)cc4CC[C@H]3[C@@H]1CC[C@@H]2OS(N)(=O)=O`, 11.9%; with `CCN(CC)S(=O)(=O)c1ccc(NC(=O)CSc2nnc(C)n2-c2ccccc2)cc1`, 90.6%.
Then `O=C(Cc1ccccc1)NC(c1ccc(Cl)cc1)c1c(O)ccc2ccccc12` (centres undefined), with 7.01% (active).
